These results are taken from PubChem BioAssay (NCI).

About 83,000 compounds went through this panel and 20% of them were active in at least one assay; those are over-represented in the sample as a whole.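 48-hour exposure, single concentration, 96-well plates; percent growth endpoint where 0 means no net growth. Active: below 10.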 Unmarked numbers belong to inactive results. Activity calls are given as the source filed them.

Test systems include NCI-H23 lung; NCI-H226 lung; NCI-H322M lung; HOP-62 NSCLC; NCI-H460 lung; HOP-92 NSCLC; NCI-H522 lung; A549/ATCC NSCLC; 786-0 renal; COLO 205 colon.
Common to all, as to experiment: NCI-60 one-dose screen, 48 h (100 = growth as untreated, 0 = no growth, -100 = all killed)
Conditions in all cases: 10 µM unless noted

As for `CCOc1ccc(-n2nc(C(=O)Nc3cc(OC)c(OC)c(OC)c3)nc2-c2cc(OC)c(OC)c(OC)c2)cc1`, the growth in the assay on NCI-H23 lung is 85%; in the assay on NCI-H226 lung, 78.1%; with NCI-H322M lung it was 89.2%; in the assay with HOP-62 NSCLC, 95.7%; with NCI-H460 lung, 92.1%; in the assay with HOP-92 NSCLC it was 69.9%. The growth with NCI-H522 lung was 65.9%; in the assay with A549/ATCC NSCLC, 86.9%; in the assay with 786-0 renal it was 77.1%; with COLO 205 colon, 80.3%.

For the molecule `NNCCc1ccc(NC(=O)CCCc2ccc(/C=C/C(=O)NO)cc2)cc1`, the growth was 64.9% in the assay with NCI-H23 lung; 36% in the assay with NCI-H226 lung; 64% in the assay with NCI-H322M lung; 32.8% in the assay with HOP-62 NSCLC; 62.8% in the assay on NCI-H460 lung; 28.8% with HOP-92 NSCLC. The growth in the assay with NCI-H522 lung is 16.6%; in the assay with A549/ATCC NSCLC, 76.4%; in the assay on 786-0 renal it was 71.3%; in the assay on COLO 205 colon it was 71.2%.

Turning to `CC(=O)O[C@H]1[C@@H]2OC(=O)C(CSc3ccccc3)[C@@H]2C[C@H]2O[C@]2(C)CC/C=C(\C)CCC[C@@H]1C` (stereo not given in full), the growth with NCI-H23 lung was 53.1%; in the assay on NCI-H226 lung, 47.9%; in the assay on NCI-H322M lung, 38%; in the assay with HOP-62 NSCLC, 101%; with NCI-H460 lung, 42.3%; in the assay with HOP-92 NSCLC, -22.4% (active). In addition, the growth in the assay with NCI-H522 lung was -87.2% (active); with A549/ATCC NSCLC, 21.2%; in the assay on 786-0 renal it was 61.4%; in the assay on COLO 205 colon it was 29.7%.

With `C=C1c2nc3ccccc3n2C=C(c2cccc(Cl)c2)N1Cc1ccc(OC)cc1`, the growth was 29.4% in the assay on NCI-H23 lung; 94.1% in the assay with NCI-H226 lung; 44.6% in the assay with NCI-H322M lung; 41.2% with HOP-62 NSCLC; 4.58% (active) in the assay with NCI-H460 lung; 77.9% in the assay on HOP-92 NSCLC. Also, the growth was -10.9% (active) in the assay with NCI-H522 lung, 14.3% with A549/ATCC NSCLC, 35.5% in the assay with 786-0 renal and 95% in the assay on COLO 205 colon.

With `NC(=O)c1cc(I)ccc1NC(=O)/C=C/c1ccccc1Cl`, the growth is 43.4% in the assay on NCI-H23 lung; 44.1% in the assay with NCI-H226 lung; 55.5% with NCI-H322M lung; 83% in the assay on HOP-62 NSCLC; 0.527% (active) in the assay on NCI-H460 lung; 48.3% in the assay on HOP-92 NSCLC. For the same molecule, the growth with NCI-H522 lung is -45.9% (active); with A549/ATCC NSCLC, 15.7%; with 786-0 renal, 48.1%; with COLO 205 colon, -26.7% (active).

Take `C=CC(COC(c1ccccc1)(c1ccccc1)c1ccccc1)N(CC)CC` (stereo not given): the growth with NCI-H23 lung is 65.2%; with NCI-H226 lung, 56.2%; in the assay on NCI-H322M lung, 87%; with HOP-62 NSCLC, 61.8%; in the assay on NCI-H460 lung, 58.1%; in the assay with HOP-92 NSCLC it was 75.7%. In addition, the growth with NCI-H522 lung was 54.9%; in the assay with A549/ATCC NSCLC it was 63.1%; in the assay on 786-0 renal, 77.6%; in the assay on COLO 205 colon, 0.413% (active).

With `CCCCC/C(C=C(C#N)C#N)=C/c1ccccc1`, the growth in the assay on NCI-H23 lung was 68.9%; with NCI-H226 lung, 116%; with NCI-H322M lung, 102%; in the assay on HOP-62 NSCLC, 106%; in the assay with NCI-H460 lung it was 37.4%; in the assay with HOP-92 NSCLC, 112%. Besides, the growth was -10.1% (active) in the assay with NCI-H522 lung, 61.6% with A549/ATCC NSCLC, 87% with 786-0 renal and 86.5% in the assay on COLO 205 colon.

Regarding `NS(=O)(=O)c1ccc(CN=C2NC(=O)S/C2=C\c2ccc(Br)cc2)cc1`, the growth in the assay on NCI-H23 lung is 97.6%; in the assay with NCI-H226 lung, 96.9%; in the assay with NCI-H322M lung, 91%; in the assay with HOP-62 NSCLC, 103%; in the assay with NCI-H460 lung it was 101%; in the assay on HOP-92 NSCLC, 90.5%. Further, the growth with NCI-H522 lung is 90.8%; in the assay with A549/ATCC NSCLC, 98.3%; in the assay on 786-0 renal it was 94.1%; in the assay with COLO 205 colon, 106%.

As to `CCCc1cc(=O)n2c(C(=O)Nc3cccc(C(=O)OCC)c3)c(C(=O)Nc3ccc(F)cc3)sc2n1`, the growth in the assay with NCI-H23 lung is 79.8% [30 µM]; in the assay on NCI-H226 lung, 89% [30 µM]; in the assay with NCI-H322M lung, 97.3% [30 µM]; with HOP-62 NSCLC, 36.6% [30 µM]; in the assay on NCI-H460 lung, 23% [30 µM]; with HOP-92 NSCLC it was -31.5% [30 µM] (active). The growth in the assay on NCI-H522 lung is 65% [30 µM]; with A549/ATCC NSCLC, 3.58% [30 µM] (active); in the assay on 786-0 renal, 15.1% [30 µM]; in the assay with COLO 205 colon, 72.9% [30 µM].

In the case of `Cn1cccc1-c1nc2c3c(ccc2[nH]1)C(=O)c1ccccc1C3=O`, the growth in the assay with NCI-H23 lung is 85.3%; with NCI-H226 lung, 86.2%; in the assay on NCI-H322M lung it was 81.8%; in the assay with HOP-62 NSCLC, 102%; with NCI-H460 lung, 87.2%; in the assay on HOP-92 NSCLC it was 89%. Also, the growth in the assay on NCI-H522 lung was 73.6%; in the assay on A549/ATCC NSCLC, 87.9%; in the assay with 786-0 renal, 103%; in the assay with COLO 205 colon it was 120%.

Regarding `CCOc1ccc(C(C)=O)cc1NC(=O)c1cccc(-c2nnn(CC)n2)c1`, the growth in the assay with NCI-H23 lung is 42.6%; in the assay with NCI-H226 lung it was 59%; in the assay with NCI-H322M lung, 49.1%; with HOP-62 NSCLC, 36.8%; in the assay with NCI-H460 lung it was 12.1%; in the assay with HOP-92 NSCLC, 42.5%. Further, the growth was -38.3% (active) in the assay with NCI-H522 lung, 45% with A549/ATCC NSCLC, 35.5% in the assay with 786-0 renal and -3.73% (active) in the assay with COLO 205 colon.

For `Cn1c(=O)c2c(nc3n(-c4ccc(Cl)cc4Cl)c(Sc4nc(-c5ccccc5)c(C#N)c(=O)[nH]4)cn23)n(C)c1=O`, the growth in the assay on NCI-H23 lung was 65%; in the assay with NCI-H226 lung, 56.4%; in the assay with NCI-H322M lung, 26.4%; in the assay on HOP-62 NSCLC, 54.8%; with NCI-H460 lung, 13.9%; with HOP-92 NSCLC, 34.4%. Moreover, the growth is 59.6% with NCI-H522 lung, 20.9% in the assay with A549/ATCC NSCLC, 15.1% with 786-0 renal and 71.8% in the assay with COLO 205 colon.
